Measurements reported in PubChem BioAssay AID652071 (NMMLSC, 2013).

assay: yeast cytosolic pH changes via V-ATPase – S. cerevisiae, pHLuorin, powder set 4, dose response (AID 652071); details: S. cerevisiae pHLuorin cytosolic pH fluorescence; series mostly up to 100 µM; response change, sign ambiguous: at the top concentration; call rule not given here

Response change, sign ambiguous, inactive:
COCc1cccc(C(=O)Nc2ccccc2N2CCCCC2)c1 -22.1%, CN1CCN(c2ccccc2NC(=O)c2cccc(Br)n2)CC1 18.4%, CS(=O)(=O)c1cccc(C(=O)Nc2ccccc2N2CCOCC2)c1 17.9%, O=C(Nc1ccccc1N1CCCCC1)c1cc(Cl)ccn1 -24.7%, CN1CCN(c2ccccc2NC(=O)c2cncc(Cl)n2)CC1 -1.67%, CS(=O)(=O)c1cccc(C(=O)N2CCN(c3nc4ccc(F)cc4s3)CC2)c1 -19.9%, O=C(c1occc1-c1ccccc1)N1CCN(c2nc3ccc(F)cc3s2)CC1 78.3%, CC(=O)N1CCN(c2ccccc2NC(=O)c2cccc(CN(C)C)c2)CC1 11.7%, CN1CCN(c2ccccc2NC(=O)c2cccc(CS(C)(=O)=O)c2)CC1 -10.9%, CC(=O)N1CCN(c2ccccc2NC(=O)c2cc(Cl)ccn2)CC1 5.48%, CS(=O)(=O)c1ccc(C(=O)Nc2ccccc2N2CCCCC2)o1 -5.92%, CS(=O)(=O)Cc1cccc(C(=O)Nc2ccccc2N2CCCCC2)c1 7.01%, CN1CCN(c2ccccc2NC(=O)c2ccc(Br)o2)CC1 2.63%, CC(=O)N1CCN(c2ccccc2NC(=O)c2ccc(S(C)(=O)=O)o2)CC1 -31.2%, CS(=O)(=O)c1cccc(C(=O)Nc2ccccc2N2CCCCC2)c1 7.01%, O=C(Nc1ccccc1N1CCCCC1)c1cccc(Br)n1 -14.9%, Nc1cncc(C(=O)Nc2ccccc2N2CCCCC2)n1 4.83%, CN1CCN(c2ccccc2NC(=O)c2ccc(C(F)(F)F)o2)CC1 -7.3%, CN1CCN(c2ccccc2NC(=O)c2cccc(S(C)(=O)=O)c2)CC1 1.86%, N#Cc1cccc(C(=O)Nc2ccccc2N2CCCCC2)c1 -29.4%, CN(C)Cc1cccc(C(=O)Nc2ccccc2N2CCN(C)CC2)c1 3.21%, CC(=O)N1CCN(c2ccccc2NC(=O)c2ccc(Br)o2)CC1 15%, CC(=O)N1CCN(c2ccccc2NC(=O)c2ccc(Cl)o2)CC1 -3.95%, Cc1cncc(C(=O)Nc2ccccc2N2CCN(C)CC2)n1 -10.2%, O=C(Nc1ccccc1N1CCCCC1)c1cccc(C(F)(F)F)n1 -18.9%, Cc1ccnc(C(=O)Nc2ccccc2N2CCCCC2)c1 -34.3%, O=C(Nc1ccccc1N1CCCCC1)c1ccc(C(F)(F)F)o1 -23.6%, Cc1ccc(C(=O)Nc2ccccc2N2CCCCC2)o1 -65.7%, COCc1ccc(C(=O)Nc2ccccc2N2CCN(C)CC2)o1 17.8%, CN1CCN(c2ccccc2NC(=O)c2ccc(C(N)=O)o2)CC1 -14.2%, CN1CCN(c2ccccc2NC(=O)c2cccc(Cl)n2)CC1 14.3%, CC(=O)N1CCN(c2ccccc2NC(=O)c2cncc(Cl)n2)CC1 -21.5%, O=C(Nc1ccccc1N1CCCCC1)c1ccc(Br)o1 -17.4%, Cc1cccc(C(=O)Nc2ccccc2N2CCCCC2)n1 -33.3%, CC(=O)N1CCN(c2ccccc2NC(=O)c2cccc(C(F)(F)F)c2)CC1 4.04%
